# Test system: murine 3T3 fibroblasts
# Test: primary screen, percent viability or growth; higher = less effect of the substance
# Protocol: Similarly, for measuring the cytotoxicity concentration (CC50) for 3T3 fibroblast cells, cultures were incubated with drugs for 72 hours and developed using Alamar Blue (Alamar Biosciences Inc, Sacramento, CA) as previously described.
row,Compound,Mammalian (3T3) cell % growth at 10 uM [%]
1,COc1cc(NC(C)CCCN)c2ncccc2c1.O=P(O)(O)O.O=P(O)(O)O (centres unmarked),91.1
2,CNCCC(Oc1ccc(C(F)(F)F)cc1)c1ccccc1.Cl (centres unmarked),100
3,CCCCc1oc2ccccc2c1C(=O)c1cc(I)c(OCCN(CC)CC)c(I)c1.Cl,86.7
4,CC[C@@H]1/C=C/C=C/C[C@H](C)[C@@H](O)[C@](C)(O)C(=O)[C@H](C)[C@@H](O)[C@H](C)C(=O)[C@H](C)[C@@H](O)[C@H](C)/C=C/C(=O)O[C@H]2[C@@H](C)[C@@H](CC1)O[C@@]1(CC[C@@H](C)[C@@H](C[C@@H](C)O)O1)[C@@H]2C,57.7
5,c1ccc(-c2ccc(C(c3ccccc3)n3ccnc3)cc2)cc1 (centres unmarked),93.6
6,C=C1c2c(Cl)ccc(O)c2C(O)=C2C(=O)[C@]3(O)C(=O)/C(=C(/N)O)C(=O)[C@@H](N(C)C)[C@@H]3[C@@H](O)[C@H]12.O=C(O)c1cc(S(=O)(=O)O)ccc1O,60.9
7,Oc1ccc2c(c1)OC[C@]1(O)Cc3cc(O)c(O)cc3[C@H]21,3.6
8,C=C(C)[C@@H]1CC[C@]2(CO)CC[C@]3(C)[C@H](CC[C@@H]4[C@@]5(C)CC[C@H](O)C(C)(C)[C@@H]5CC[C@]43C)[C@@H]12,100
9,CC(C)CCC[C@@H](C)[C@H]1CC[C@H]2[C@@H]3C(=O)C=C4C[C@@H](O)CC[C@]4(C)[C@H]3CC[C@]12C,68.5
10,CN(C)CCCN1c2ccccc2CCc2ccc(Cl)cc21.Cl,84.6
11,CN(C)CCCN1c2ccccc2Sc2ccc(Cl)cc21,99.3
